The sample as a whole holds a higher share of hits than the screen did.
EZH2 inh: EZH2/PRC2 methyltransferase inhibitors, primary screen, biochemical, DELFIA time-resolved fluorescence, single point | PRC2 H3K27 methylation, DELFIA TRF, 1 h | inhibition, % at 12.5 µM | Histone-lysine N-methyltransferase EZH2 (Homo sapiens), Q15910 | actives 0.35% (n = 57,000);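 active = mean inhibition of replicates at least 50% and every single replicate also reaching 50%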;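 note: dimethyl H3K27 on biotinylated H3 21-44 peptide detected by antibody; plate controls were median neutral control wells for no effect and median positive control wells for full effect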
Starred values were filed as active, the others as inactive.

SMILES	EZH2 inh
CC(=O)c1cccc(NC(=O)CSc2nc(-c3ccccc3)c(-c3ccccc3)o2)c1	31
CC(C)CC(=O)O[C@@H]1OC=C(CO[C@@H]2O[C@H](CO)[C@@H](O)[C@H](O)[C@H]2O)[C@H]2C[C@H](O)[C@@](C)(O)[C@@H]12	10
O=c1c(O[C@@H]2O[C@H](CO)[C@H](O)[C@H](O)[C@H]2O)c(-c2ccc(O)cc2)oc2cc(O)cc(O)c12	5
CO[C@@H]1CN(C)C(=O)c2cc(NS(=O)(=O)c3cn(C)cn3)ccc2OC[C@@H](C)NC[C@@H]1C	-2
COC(=O)CCCCCCC(=O)N/N=C/c1ccc2c(c1)OCCO2	11
O=C(OCCN1CCCCC1)c1c[nH]c2ccccc12	-5
COc1ccc(NC(=O)N(C)C[C@@H]2Oc3ccc(NC(=O)C4CC4)cc3CC(=O)N([C@@H](C)CO)C[C@@H]2C)cc1	3
COc1ccc(CCNS(=O)(=O)c2cc(C)ccc2OC)cc1	-1
COc1cc(O)c2c(=O)c(OC)c(-c3cc(O)c(OC)c(OC)c3)oc2c1	-17
CNC[C@H]1Oc2ccc(NS(=O)(=O)c3cn(C)cn3)cc2CC(=O)N([C@H](C)CO)C[C@H]1C	-4
COCCNC(=O)C[C@@H]1CC[C@H](NC(=O)NC2CCCCC2)[C@H](CO)O1	-5
CN(CC(=O)Nc1cccc(I)c1)S(=O)(=O)c1ccc(Cl)cc1	53*
O=c1c(O[C@@H]2OC[C@H](O)[C@H](O)[C@H]2O)c(-c2ccc(O)cc2)oc2cc(O)cc(O)c12	100*
COc1c(OC)c(O)c2c(=O)c(O)c(-c3ccccc3)oc2c1OC	-30
CC1OC(OCC2OC(Oc3cc(O)c4c(=O)c(-c5ccc(O)cc5)coc4c3)C(O)C(O)C2O)C(O)C(O)C1OC1OC(CO)C(O)C(O)C1O (configuration not stated)	64*
CCO[C@H]1OC(C(=O)NC2CC2)=C[C@@H](c2ccccc2)[C@@H]1CCCO	-5
COc1c2ccoc2cc2oc(=O)ccc12	52*
O=C(NO)c1ccc(C(=O)N/N=C/c2ccc(O)c(O)c2O)cc1	89*
C[C@@H]1CCCCO[C@H](CN(C)C(=O)NC2CCCCC2)[C@@H](C)CN([C@@H](C)CO)C(=O)c2cc(N(C)C)ccc2O1	-7
C[C@@H]1CN([C@H](C)CO)S(=O)(=O)c2ccc(C#CC3CC3)cc2O[C@H]1CN(C)Cc1cccnc1	5
O=C(CSc1n[nH]c(-c2ccc(Cl)cc2)n1)Nc1ccc(Br)c(Cl)c1	-4
C[C@H](CO)N1C[C@H](C)[C@H](CN(C)C)OCc2cnnn2CCCC1=O	7
C=C(C(=O)O[C@@H]1O[C@H](CO)[C@@H](O)[C@H](O)[C@H]1O)[C@@H]1CC[C@@]2(C)C[C@H](O)C[C@@](C)(O)C2C1 (some centres not stated)	64*
Cc1ccccc1NC(=O)CSc1nc(O)cc(=O)[nH]1	-2
CCCCCCCNS(=O)(=O)c1cccc2c(Cl)cccc12	41
SMILES	EZH2 inh
O=c1c(O)c(-c2ccccc2)oc2cc(O)cc(O)c12	-1
CCCc1cc(=O)oc2cc(OCc3cc(C(=O)O)oc3C)ccc12	-8
CC(=O)N[C@H]1CC[C@H](CCNC(=O)C2CCC2)O[C@@H]1CO	10
CCCNC(=O)N(C)C[C@@H]1Oc2ncc(C#CCc3ccccc3)cc2C(=O)N([C@H](C)CO)C[C@@H]1C	-7
CO[C@H]1CN(C)C(=O)c2cc(NC(=O)c3cc(C)on3)ccc2OC[C@@H](C)N(C(C)=O)C[C@@H]1C	-3
COc1ccccc1NC(=O)C(Cc1ccccc1)N1C(=O)C2C3c4ccccc4C(c4ccccc43)C2C1=O (configuration not stated)	-2
